Screens (PubChem BioAssay)
Hits are enriched below; roughly 3.1% of the tested compounds scored in any of these assays.
Rin1 Abl inh: inhibitors of Rin1-Abl protein binding, primary screen, biochemical, TR-FRET. Tyrosine-protein kinase ABL1 (Homo sapiens) + Ras and Rab interactor 1 (Homo sapiens), …. inhibition, % at 7.35 µM. 360,000 tested, 0.4% active; in the data active = inhibition above about 5%, passing the limit was not always enough
UHRF1 MBD2 ctr: UHRF1 methylated DNA binding inhibitors, primary screen, counter-screen for MBD2 inhibitor project, biochemical, TR-FRET, human UHRF1, single concentration | UHRF1 binding to methylated oligo | 370,000 tested, 0.75% active | E3 ubiquitin-protein ligase UHRF1 (Homo sapiens), Q96T88 | AID 687016, 2013 | inhibition, % at 4.4 µM; in the data active = inhibition above about 21%;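 note: UHRF1 SRA domain binding a hemimethylated CpG hairpin DNA probe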
LEDGF integ inh: blockers of LEDGF/p75-dependent integrase strand transfer – biochemical, TR-FRET, high throughput, primary screen; 370,000 tested, 0.64% active; AID 743269, 2014; inhibition, % at 3.7 µM; HIV-1 integrase (with human LEDGF/p75); TR-FRET IN-LEDGF/p75 DNA integration, Eu/Cy5;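 active = inhibition above the screen-wide mean plus 3 SD, cut at about 13% in these data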;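 note: signal is the Cy5 over europium emission ratio at 671 and 618 nm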
Neddyl block: inhibitors of cullin neddylation, primary screen, biochemical, TR-FRET, uHTS, NAE and Ubc12; NEDD8-conjugating enzyme Ubc12 (Homo sapiens) + NEDD8-activating enzyme E1 regulatory …; calls only at 25 µM; 360,000 tested, 0.58% active; in the data active = inhibition above about 36%
proKLK7 act: proKLK7 zymogen activators, primary screen, biochemical, fluorescence intensity; 370,000 tested, 0.9% active; AID 652039, 2013; purified proKLK7, EDANS-DABCYL substrate fluorescence; 100% is mature enzyme control, 0% vehicle; activation, % at 7 µM; Kallikrein-7 (Homo sapiens), P49862;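 active = activation above the mean of all tested compounds plus 3 SD, computed per campaign excluding outliers beyond control limits, cut at about 13% in these data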
MBD2 DNA inh: inhibitors of MBD2 binding to methylated DNA, primary screen, biochemical, TR-FRET, DNA-binding domain, human; Methyl-CpG-binding domain protein 2 (Homo sapiens), Q9UBB5; MBD2 binding to methylated oligonucleotide; inhibition, % at 4.4 µM; 370,000 tested, 0.31% active; AID 686964, 2013; in the data active = inhibition above about 13%
Target sequence (Q9UBB5 whole entry, looked up, the tested form may be a part): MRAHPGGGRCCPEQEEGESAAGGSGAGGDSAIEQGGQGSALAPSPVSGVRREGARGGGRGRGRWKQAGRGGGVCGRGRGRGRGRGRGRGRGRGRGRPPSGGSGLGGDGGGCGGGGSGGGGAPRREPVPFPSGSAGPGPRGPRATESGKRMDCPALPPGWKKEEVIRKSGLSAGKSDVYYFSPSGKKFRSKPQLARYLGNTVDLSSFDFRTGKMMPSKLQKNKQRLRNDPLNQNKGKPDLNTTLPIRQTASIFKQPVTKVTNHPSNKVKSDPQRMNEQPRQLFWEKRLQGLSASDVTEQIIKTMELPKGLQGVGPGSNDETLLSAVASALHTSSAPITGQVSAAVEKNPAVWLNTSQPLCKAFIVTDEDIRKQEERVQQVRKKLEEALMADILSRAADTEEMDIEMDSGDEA
Rin1-Abl confirm: Rin1-Abl binding inhibitor retest, confirmation, biochemical, TR-FRET | shares compounds with Rin1 Abl inh | purified proteins | inhibition, % at 7.35 µM | 1,300 tested, 49% active | AID 602124, 2011
GFP quencher: GFP fluorescence inhibitors and quenchers, artefact control for Rin1-Abl interaction inhibitor project, biochemical; shares compounds with Rin1 Abl inh; inhibitors/quenchers counterscreen; inhibition, % at 6.75 µM; 1,300 tested, 8.5% active;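 note: ABL1-eGFP fusion protein alone without its partner RIN1-SBP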
GFP quench dose: GFP fluorescence inhibitors and quenchers, dose response, artefact control for Rin1-Abl interaction inhibitor project, biochemical. shares compounds with Rin1 Abl inh. GFP fluorescence interference/quenching counterscreen. IC50, µM. 230 tested, under 10 active. AID 602182, 2012; call rule not given here;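 note: ABL1-eGFP fusion protein alone without its RIN1 binding partner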
Numbers stand for hits; . = inactive; / = no result given. Cut-off read from the data, not from the text of the source, unless noted: active = inhibition above about 6.5%; inactive = the rest.

SMILES	Rin1 Abl inh	UHRF1 MBD2 ctr	LEDGF integ inh	Neddyl block	proKLK7 act	MBD2 DNA inh	Rin1-Abl confirm	GFP quencher	others
COc1ccc(C(CNC(=O)COc2cc(C)ccc2Cl)N2CCCCC2)cc1 (stereo not drawn)	14	.	.	.	.	.	.	.
Cc1ccccc1C(=O)N1CCC(C(=O)Nc2ccc(S(=O)(=O)N3CCCCC3)cc2)CC1	12	.	.	.	.	.	7.8	.
Cc1[nH][nH]c(=O)c1C(c1ccc(-c2cccc(Cl)c2)o1)c1c(C)[nH][nH]c1=O	7.9	/	/	.	/	/	8.5	.
O=c1nc(-c2ccccc2)c2cc(Br)ccc2[nH]1	.	.	.	.	.	.	/	/
Cn1c(C(=O)N2CCCC(C(=O)NCc3cccs3)C2)cc2sccc21 (stereo not drawn)	.	.	.	.	.	.	/	/
O=C(O)c1c2c(nc3ccc(Cl)cc13)CCC2	.	.	.	.	.	.	/	/
Cc1ccc(Cc2c(-c3cccc(Br)c3)nc3ccc(C)cn23)cc1	/	.	.	/	.	.	/	/
Cc1c(N=NC2=C(O)CC(C)(C)CC2=O)c(=O)n(-c2ccccc2)n1C	10	.	.	.	.	.	.	.
CCC(=O)Nc1ccc(NCc2cccs2)cc1	.	.	.	.	.	.	/	/
O=C(CSc1nnc(Cn2c(=O)sc3ccccc32)n1-c1ccccc1)Nc1nccs1	9.6	.	.	.	.	.	.	.
Cc1ccccc1NC(=O)Cc1nc(COC(=O)c2cc([N+](=O)[O-])ccc2N)cs1	.	.	.	.	.	.	/	/
COc1cc(C(=O)OCC(=O)Nc2ccc(S(=O)(=O)N3CCCC3)cc2)cc(OC)c1OC	18	.	.	.	.	.	30	.	GFP quench dose=.
O=C(Nc1ccc(S(=O)(=O)Nc2ccccc2)cc1)C1CC1	11	.	.	.	.	.	.	.
C=CCn1c(SCC(=O)N2CCOCC2)nnc1C(C)NC(=O)c1ccccc1 (stereo not drawn)	7.2	.	.	.	.	.	.	.
COCCC1CCCCN1C(=O)c1ccc(OC2CCN(C(C)=O)CC2)c(OC)c1 (stereo not drawn)	13	.	.	.	.	.	.	.
CN1C2=N[C@@H](c3ccc(Br)cc3)CC(=O)N2/C(=C\c2ccccc2)[C@@H]1c1ccccc1	/	.	.	/	/	.	/	/
O=C(c1cc(-c2cccs2)nc2ccccc12)N1CCN(c2ccccc2O)CC1	.	.	.	.	.	.	/	/
CC(C)N(CC(N)=O)C(=O)c1sc2cc(F)ccc2c1Cl	7.0	.	.	.	.	.	.	.
NC1=NC(=O)/C(=C/c2ccccc2OS(=O)(=O)c2ccc3ccccc3c2)S1	.	.	.	.	.	.	/	/
CCCNc1cc(C)c(C#N)c2nc3ccccc3n12	.	.	.	/	.	.	/	/
CCCCn1c(N)c(N(CCC(C)C)C(=O)C2CCN(C(=O)c3ccccc3C)CC2)c(=O)[nH]c1=O	8.4	.	.	.	.	.	.	.
Cc1ccc(CNc2ccc(N3CCOCC3)cc2)cc1	.	.	.	.	.	.	/	/
